Test results taken from PubChem BioAssay AID1209 (Sanford-Burnham Center for Chemical Genomics, 2008).
Out of some 190,000 compounds screened, about 810 (0.43%) were called active. Shown is part of a subset that was picked to be rich in actives. Unmarked numbers belong to inactive results. Rule as the data show it: active = inhibition above about 50%; inactive = the rest.

Molecular target: Mannose-6-phosphate isomerase (Homo sapiens) (UniProt P34949)
Assay: inhibitors of human PMI, primary screen, biochemical, fluorescence intensity, coupled assay (AID 1209);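 also: plate controls were DMSO vehicle for no effect and wells lacking substrate for full effect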
Settings: purified PMI enzyme, at 20 µM, stronger effect = higher value

Sequence of Mannose-6-phosphate isomerase (Homo sapiens) (P34949 whole entry, looked up): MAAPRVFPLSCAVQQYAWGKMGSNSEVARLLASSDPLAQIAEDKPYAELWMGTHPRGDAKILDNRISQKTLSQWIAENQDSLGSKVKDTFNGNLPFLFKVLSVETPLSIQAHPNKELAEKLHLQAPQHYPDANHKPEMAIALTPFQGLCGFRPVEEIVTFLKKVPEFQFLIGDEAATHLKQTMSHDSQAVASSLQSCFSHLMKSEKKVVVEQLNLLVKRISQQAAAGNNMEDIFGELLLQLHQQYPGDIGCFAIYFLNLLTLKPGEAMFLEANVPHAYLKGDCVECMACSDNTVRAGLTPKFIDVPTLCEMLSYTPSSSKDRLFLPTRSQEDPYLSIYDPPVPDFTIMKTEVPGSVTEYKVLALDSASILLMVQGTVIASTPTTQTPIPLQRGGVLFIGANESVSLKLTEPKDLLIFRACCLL

Compound	inhibition
CCOC(=O)N1CCN(Cc2ccccc2Cl)CC1	4.4%
COc1ccc(N2CCC(CNC(=O)Nc3ccc(C)c(C)c3)C2)cc1 (stereo not given)	43.1%
CCOC(=O)c1c(C)oc2c1c(C(c1cccnc1)N1CCOCC1)c(O)c1ccccc12 (stereo not given)	22.6%
CCS(=O)(=O)c1ccc2c(c1)N(S(=O)(=O)c1ccc(Cl)cc1)CC(C(=O)O)O2 (stereo not given)	-3.9%
CCOc1cccc(CNc2ccc(O)cc2)c1OCc1ccc(Cl)cc1	53.9% (active)
COc1ccc(-c2nc(N)n[nH]2)cc1OC	2.2%
O=C(Cn1cnc2ccccc2c1=O)NCc1ccc2c(c1)OCO2	2%
c1ccc2[nH]c(SN3CCOCC3)nc2c1	94.5% (active)
COCC(=O)N(C)c1nnc(-c2cnccn2)s1	-3.9%
O=C(NCc1cn2ccccc2n1)c1ccccc1	-15.8%
CCOC(=O)C1=C(N)Oc2cc(C)n(C)c(=O)c2C1c1ccncc1 (stereo not given)	10%
Cc1ccc(C)n1-c1ncn[nH]1	5.2%
C/C(=N/NC(=O)c1cc(O)c(O)c(O)c1)c1ccc([N+](=O)[O-])cc1	64.5% (active)
CN=c1scc(C)n1/N=C/c1ccc(O)cc1	12.4%
O=C(Cc1ccccc1F)OCC(=O)N1CCN(C(=O)c2ccco2)CC1	-7.8%
CN1CCN(/N=C/c2nc(-c3cccc([N+](=O)[O-])c3)n3ccccc23)CC1	8.1%
COc1ccc2[nH]c(=S)[nH]c2c1	16.4%
CCOC(=O)C(Nc1ccc2ccccc2c1)C(=O)OCC	60.3% (active)
Cc1ccc(Oc2ccc(NC(=O)c3ccco3)cc2)cc1	6.1%
Cc1sc(NC(=O)COc2ccccc2)c(C#N)c1-c1ccccc1	4.5%
O=C(CCN1CCOCC1)c1ccc(Br)cc1	60.4% (active)
C=CCN1C(=O)/C(=C/c2ccc(OC(C)=O)c(OCC)c2[N+](=O)[O-])SC1=S	41.3%
O=C(N/N=C/c1ccccc1)c1[nH]c2ccc(Br)cc2c1-c1ccccc1	15.4%
C=CCN1C(=O)S/C(=C/c2ccc(Sc3nc4ccccc4[nH]3)o2)C1=O	44.5%

Compound	inhibition
CCN(CC)c1ccc(/C=N/Nc2nc3ccccc3[nH]2)cc1	53% (active)
CCOC(=O)c1sc(NC(=O)/C=C/c2ccccc2)nc1C	-6.9%
NS(=O)(=O)c1ccc(CNC(=S)Nc2ccc(F)c(Cl)c2)cc1	17.2%
O=C(Cc1csc(NC(=O)c2ccc(F)cc2)n1)NO	0.3%
CCC(O)c1c(-c2ccccc2)nn(C)c1Cl (stereo not given)	1.3%
O=C(COC(=O)c1cccc(Cl)c1)Nc1cc(Cl)ccc1Oc1ccccc1	18.8%
CCCC(=O)n1nc(-c2cccnc2)nc1NCc1ccccc1	3.3%
CCc1ccc(C(=O)COC(=O)C(Cc2ccccc2)NC(=O)c2ccc(Cl)cc2)cc1 (stereo not given)	11.2%
CN=C1C([N+](=O)[O-])=CC=C2C1=NC1(CCCCC1)N2O	70.6% (active)
CCO/C=N/c1c(C#N)c2c(c(=S)n1C)COC(C)(C)C2	5.8%
COc1ccccc1N1CCN(C(=O)c2ccc(CSc3ccccc3)cc2)CC1	-1.4%
C/C(=N\NC(=O)c1ccc([N+](=O)[O-])cc1)c1c(O)cc(C)oc1=O	-40.7%
COC(=O)c1c(NC(=O)c2ccco2)sc(C)c1C	5%
COc1ccc(S(=O)(=O)NCCSCc2ccco2)cc1	8.5%
CC(C)(C)NC(=O)COC(=O)/C=C/c1ccccc1[N+](=O)[O-]	1.1%
COc1cc(OC)cc(C(=O)N[C@H](C(=O)Nc2nnc(C3CC3)s2)C(C)C)c1	11.7%
COCCN=c1scc(-c2cccs2)n1/N=C/c1ccc(O)c(O)c1O	68.4% (active)
N#CCN1CCCC(C(N)=O)C1 (stereo not given)	-5.3%
COc1cccc(C=Nc2cc(C)cc(C)c2)c1O	-1.7%
O=C1c2ccccc2C(=O)c2c1oc(C(F)(F)F)c2C(=O)c1ccccc1	-31.5%
O=C(c1ccc(Cl)cc1)c1ccc(CN2C(=O)c3ccccc3C2=O)o1	6.4%
CC(OC(=O)c1ccc2ncsc2c1)C(=O)NCc1ccccc1 (stereo not given)	15.5%
COC(=O)c1ccc(C2C(Oc3ccc(OC)cc3)C(=O)N2CCc2ccc(F)cc2)cc1 (stereo not given)	-0.6%
Cc1cccc(N=C2NC(=O)c3cc([N+](=O)[O-])ccc32)c1	-1.4%

Compound	inhibition
O=C(CSc1nc2ccccc2s1)CSc1nc2ccccc2s1	7.7%
O=C(Nc1nnc(COc2ccc(Cl)cc2)s1)c1ccco1	62.4% (active)
COc1ccc(N2CCN(C(=O)c3cccn4c(=O)c5ccccc5nc34)CC2)cc1	-5.8%
Cc1ccc(OC(=O)C(F)(F)F)c2c1NCCC2	16.6%
CC[n+]1ccc(/C=C/c2ccc(N(C)C)cc2)c2ccccc21	1%
CCN(C(=S)NCc1ccccc1)c1cccc2ccccc12	6.3%
COc1ccc(C2(c3ccc(OC(C)=O)cc3OC(C)=O)CC(c3ccccc3)NC(=S)N2)cc1 (stereo not given)	63.8% (active)
CN(C)S(=O)(=O)N1CCC(CO)(Cc2cccc(C(F)(F)F)c2)CC1	3%
Cc1ccc2sc(C)[n+](CCO)c2c1	-7.8%
Cc1cc(C)cc(-n2c(O)c(C=NC3CCS(=O)(=O)C3)c3ccccc3c2=O)c1 (stereo not given)	14.1%
CCOc1ccc(CNc2ccc(N3CCCC3)cc2)cc1	85.9% (active)
CCS(=O)(=O)CCSc1nc2c(cc1C#N)CCCC2	5.3%
COc1cccc(Nc2nc(CC(C)=O)ns2)c1	-2%
COc1ccc(Br)cc1C1CC(=O)N2CN(Cc3ccccc3)CSC2=C1C#N (stereo not given)	34.2%
COc1ccccc1-n1c(SCC(=O)NCc2ccc3c(c2)OCO3)nc2cc([N+](=O)[O-])ccc21	59.9% (active)
O=C(Cc1ccccc1)Nc1ccccc1C(=O)O	-3%
COC(=O)c1ccc2c(c1)C(C)(C)C(/C=C/c1ccccc1O)=[N+]2C	39.9%
CCOC(=O)C1CC(c2ccccc2)=NNC1=O (stereo not given)	-6.5%
O=C(NC1CCCCCCC1)c1ccc2c(c1)N(Cc1ccc(F)cc1)C(=O)CS2=O (stereo not given)	0.6%
Cc1ccc(NC(=O)CSc2nnc(C)c(=O)n2N)cc1	-5.9%
COc1ccc(OC)c(C2CC(=O)N3CN(c4cccc(Cl)c4)CSC3=C2C#N)c1 (stereo not given)	16.5%
Cc1cc(Cl)ccc1N=C1N=C(N)c2ccccc21	9.1%
COc1ccccc1-n1c(=S)[nH]c2c(sc(=S)n2-c2ccccc2)c1=O	-4.5%
FC(F)(F)c1cccc(Cn2c3[n+](c4ccc(C(F)(F)F)cc42)CCCCC3)c1	1.3%

Compound	inhibition
O=C(CCN1CCN(c2ccccc2)CC1)N/N=C/c1ccccc1O	-8.5%
CC(C)CNC(=S)N(Cc1ccco1)Cc1cc2cc3c(cc2[nH]c1=O)OCCO3	19.9%
CCCOc1ccc(CNC(=S)NCc2ccc(OC(C)C)cc2)cc1	6.1%
O=C(NNC(=S)Nc1ccccc1)c1cccs1	-13.9%
Cc1cc(C(=O)N2CCCC(C(=O)c3cccc4ccccc34)C2)nc(C)n1 (stereo not given)	6.1%
Oc1ccccc1C(=S)N1CCN(c2cccc(Cl)c2)CC1	22.1%
O=S(=O)(c1ccc(Cl)cc1)c1cnc2ccccc2n1	-6.4%
Nc1ccc(-c2ccc(N)c([N+](=O)[O-])c2)cc1[N+](=O)[O-]	-6.5%
CCOC(=O)N1CCN(Cc2ccc(O)c3ncccc23)CC1	59.9% (active)
Cc1sc(NC(=O)C2CCCCC2C(=O)O)c(C(N)=O)c1C (stereo not given)	-5.3%
CCCn1nnnc1NCc1ccc(F)cc1	-4.6%
Cc1nnsc1SC(C)C(=O)O (stereo not given)	64.6% (active)
CCc1ccc(C(=O)COC(=O)CNC(=O)c2ccco2)cc1	-5.4%
O=C(c1cnc2sccn2c1=O)N(Cc1ccccc1)c1ccccn1	14.3%
CC(NC(=O)c1ccc2c(c1)OCCO2)C(=O)O (stereo not given)	-5.6%
COc1ccc(C(NC(=O)/C=C\c2ccco2)c2ccc(OC)c(OC)c2)cc1 (stereo not given)	3.2%
O=C(Cc1coc(-c2ccc(F)cc2)n1)N1CCOCC1	1%
O=C(CSCc1ccc(Cl)cc1)Nc1ccc(S(=O)(=O)N2CCOCC2)cc1	11.5%
C[C@H]1CC[C@H]2C(=O)N3[C@H](c4cccc(N5CCCC5=O)c4)[C@@H](C)CC[C@H]3C(=O)N2[C@@H]1c1cccc(N2CCCC2=O)c1	-17.4%
O=C(c1ccc(CS(=O)(=O)c2ccc(Br)cc2)o1)N1CCN(C2CCCCC2)CC1	-9%
NNC(=O)c1cccc(O)c1	10%
CN(C(=S)Nc1ccccc1)c1ccccc1	3.2%
COc1cc2c(C#N)c(N3CCCCC3)nc(N)c2c(N)n1	66.7% (active)
